Efflux pump mplx – blocks antifungal efflux pumps in multiplex yeast assay. S. cerevisiae Candida pump triplex, Nile Red efflux. inhibition, % at 10 µM. 330,000 compounds, 0.44% hits. AID 485275;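 active = plate passing quality check with inhibition over a set limit, or well fluorescence over plate mean plus 4 SD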;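 also: Nile Red retained in pooled yeast measured as flow cytometry median fluorescence; 0% = buffer negative control and 100% = Enniatin B positive control; higher means more Nile Red kept so more efflux inhibition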
SUMO Mot1 rescue – inhibitors of SUMOylation pathway: yeast Mot1-301 growth rescue | S. cerevisiae Mot1-301 growth rescue, ATP luminescence, 38.5C; percent above DMSO median, 100 means doubled | growth rescue, % at 18.8 µM | 320,000 compounds, 1% hits;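 active = every valid replicate shows activation above 250% relative to neutral control wells; inactive = the rest, any valid replicate at or below 250%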;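 also: OY570 slx delta 5 strain wells were the positive control but not used for scaling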
AHR act – activates the human aryl hydrocarbon receptor | AHR-responsive luciferase reporter cells, luminescence | P35869 | 320,000 compounds, 2.5% hits | activation, % at 5 µM | AID 2796; in the data active = activation above about 47%;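 also: 0% = vehicle wells and 100% = reference agonist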
Target sequence (P35869 whole entry, looked up): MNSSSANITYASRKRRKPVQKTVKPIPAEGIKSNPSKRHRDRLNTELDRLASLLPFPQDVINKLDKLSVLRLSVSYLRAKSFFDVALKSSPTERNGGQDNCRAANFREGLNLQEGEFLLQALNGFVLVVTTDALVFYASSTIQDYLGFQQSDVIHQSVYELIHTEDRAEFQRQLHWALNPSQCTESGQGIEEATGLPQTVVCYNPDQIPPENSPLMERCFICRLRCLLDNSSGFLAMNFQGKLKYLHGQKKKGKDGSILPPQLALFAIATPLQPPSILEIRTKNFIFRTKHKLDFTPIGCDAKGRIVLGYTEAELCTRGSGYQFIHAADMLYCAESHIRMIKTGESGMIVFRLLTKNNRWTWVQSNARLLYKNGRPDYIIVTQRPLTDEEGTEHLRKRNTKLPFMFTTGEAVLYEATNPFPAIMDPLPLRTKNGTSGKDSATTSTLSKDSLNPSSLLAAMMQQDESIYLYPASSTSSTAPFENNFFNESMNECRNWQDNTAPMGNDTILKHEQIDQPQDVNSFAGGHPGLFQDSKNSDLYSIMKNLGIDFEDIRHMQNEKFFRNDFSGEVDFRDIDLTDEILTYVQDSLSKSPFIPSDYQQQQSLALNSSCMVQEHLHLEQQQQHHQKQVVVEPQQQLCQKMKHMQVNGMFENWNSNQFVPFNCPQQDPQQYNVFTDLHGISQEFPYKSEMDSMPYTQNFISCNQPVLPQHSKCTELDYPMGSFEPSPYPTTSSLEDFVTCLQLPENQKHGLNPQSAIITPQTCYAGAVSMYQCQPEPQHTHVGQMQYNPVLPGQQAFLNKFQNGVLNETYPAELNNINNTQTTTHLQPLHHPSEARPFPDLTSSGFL
VLA-4 inh – inhibition in a human VLA-4 binding assay. VLA-4 expressing cells, ligand binding flow cytometry. inhibition, % (about 7 µM as worked out from the volumes in the protocol). 330,000 compounds, 0.2% hits. AID 2557; in the data active = inhibition above about 50%
ALR inh – human ALR oxidase inhibition via reduced H2O2. purified ALR, DTT oxidation, H2O2 HRP-luminol luminescence. inhibition, % (no concentration beside the values). 290,000 compounds, 3.8% hits. AID 485317;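 active = mean replicate inhibition above about 79%, with every replicate also reaching it, limit read from the data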
A1 inh – inhibitors of the anti-apoptotic protein A1, read as caspase activation | MEF A1-2A-BIM cells, Caspase-Glo 3/7 luminescence, 3 h; percent of clofoctol response, vehicle zero | caspase activation, % (test concentration not listed) | 330,000 compounds, 0.066% hits | AID 2462;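 active = over half of replicate activation scores above 10%, or exactly half above 10 with the replicate mean above 10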
Starred values were filed as active, the others as inactive; nt = no result given. The list is not random: actives were taken first. Their share in the collection is about 7.2%.

SMILES	Efflux pump mplx	SUMO Mot1 rescue	AHR act	VLA-4 inh	ALR inh	A1 inh
COc1ccc(N2CCN(C(=O)COC(=O)c3ccc(Cl)nc3)CC2)cc1	0	8	0	-10	17	0
CN(CCOC(=O)c1ccc2c(c1)OCO2)C(C)(C)C	0	-5	-1	5	-4	0
C/C=C/c1ccc(OCCCCNCc2ccco2)c(OC)c1	0	nt	6	37	10	0
C/C(=N\N=C(N)N)c1ccc(C)c(C)c1	0	4	59*	4	-1	0
COc1ccc(N2CCN(C(=O)c3ccc(C)cc3Cl)CC2)cc1	0	18	0	5	92*	0
O=c1c2ccccc2[nH]c2ccc(O)cc12	0	-19	12	-125	87*	0
Cc1cccc(C(=O)N/N=C/c2coc3ccccc3c2=O)c1	0	6	4	-4	89*	1
CN(C)C(=S)Nn1c(-c2ccccc2)nc2ccccc2c1=O	0	156	-1	5	6	1
N#C/C(=C\c1ccc(O)c(O)c1)C(=O)N1CCCC1	0	-15	1	41	100*	1
CC1CCCCN1S(=O)(=O)c1ccc(C(=O)Nc2nnc(-c3ccncc3)o2)cc1 (centres undefined)	0	-1	1	4	81*	1
COc1cc(C(=O)Nc2ccc(N(C)C)cc2)cc(OC)c1OC	0	-1	30	22	99*	0
O=[N+]([O-])c1ccccc1/C=C/C=N/n1c(-c2ccc(Cl)cc2)n[nH]c1=S	0	11	60*	15	-1	-1
C=CCNC(=O)c1ccccc1NC(=O)C1COc2ccccc2O1 (centres undefined)	0	-2	4	7	2	0
Cc1ccc(-c2nc3ccccn3c2Nc2ccccc2)o1	0	2	7	11	99*	-1
COc1ccc(CN2C(=O)[C@@H]3C(c4ccc(F)cc4)=NO[C@@H]3C2=O)cc1	0	7	0	-1	99*	1
CC(c1ccccc1)C(NC(=O)OCC1c2ccccc2-c2ccccc21)C(=O)O (centres undefined)	0	-13	4	-6	57	-1
O=C(Nc1ccccc1Cl)NC1(C(=O)N2CCC(O)CC2)CCCCC1	0	85	6	-14	-1	1
O=C(N/N=C/c1coc2ccc(Cl)cc2c1=O)c1ccncc1	0	-22	nt	8	-4	1
N#CCc1ccc(NS(=O)(=O)c2ccc(C3CCCCC3)cc2)cc1	1	26	3	8	-3	-1
Cc1ccc(C(=O)CSc2nn3c(=O)c(C(C)(C)C)nnc3s2)cc1	0	8	3	-22	98*	1
Cc1cc(C)c(C)c(S(=O)(=O)N2CCNCC2)c1C	0	5	-1	12	-4	0
COc1ccc(C(=O)NCc2nnc(SCC(=O)NC3CCCCC3)o2)cc1	0	0	-1	5	1	0
CN1CCN(C(=O)CN(Cc2ccc(Cl)cc2)S(C)(=O)=O)CC1	0	16	19	-6	-10	0
Cn1c2ccccc2c2cc([N+](=O)[O-])ccc21	0	-2	-5	11	-11	2
CCOc1cc(/C=C2\SC(N)=NC2=O)ccc1O	0	7	-3	-5	98*	-1
Cc1c(NC(=O)/C(C#N)=C/c2ccc(-c3ccccc3Cl)o2)c(=O)n(-c2ccccc2)n1C	0	-12	-8	8	88*	1
COc1ccccc1OCC(=O)Nc1cc(NC(=O)COc2ccccc2OC)cc(C(=O)O)c1	0	303	0	5	98*	2
CCCCc1c(O)nc(SCC(=O)c2ccccc2)n(-c2ccccc2OC)c1=O	0	236	3	-2	99*	-1
CCOC(=O)N1CCN(C(=O)C2CCCN(S(=O)(=O)c3c(C)cc(C)cc3C)C2)CC1 (centres undefined)	0	1	2	0	-6	1

Bioassay records deposited in PubChem by several laboratories.
